The list is not random: actives were taken first. Their share in the collection is about 19%.
HepG2 tox = HepG2 cytotoxicity, counter-screen for TGF-b inhibitors; HepG2 CAGA-GFP viability, ATP luminescence, 18 h; Potency, µM (top dose mostly 46.1 µM), without a hit: top-dose activity change, negative = cytotoxicity, usual class: cytotoxic; 410,000 tested, 0.76% active; AID 588856; also: potency is read from the fitted curve at half-maximal effect
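HepG2 CAGA-GFP cells (1000/well, DMEM with 1% FBS) received compound, then TGF-beta at 500 pg/mL final, and were incubated 18 hours at 37 degrees C. Viability was read by CellTiter-Glo luminescence. Media-only wells were set as complete cell-killing and DMSO as no toxicity.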
TDP1 block = blocks human tyrosyl-DNA phosphodiesterase 1; 350,000 tested, 0.28% active; Q9NUW8; recombinant TDP1, AlphaScreen DNA substrate cleavage; Potency, µM (top dose mostly 130 µM), without a hit: top-dose activity change, negative = inhibition, most hits filed as inhibitors; also: potency is read from the fitted curve at half-maximal effect; % is scaled to controls: 0 for no effect and ±100 for the full control effect; nearly all actives have a fitted effect of over 40% in size
Target sequence (Q9NUW8 whole entry, looked up): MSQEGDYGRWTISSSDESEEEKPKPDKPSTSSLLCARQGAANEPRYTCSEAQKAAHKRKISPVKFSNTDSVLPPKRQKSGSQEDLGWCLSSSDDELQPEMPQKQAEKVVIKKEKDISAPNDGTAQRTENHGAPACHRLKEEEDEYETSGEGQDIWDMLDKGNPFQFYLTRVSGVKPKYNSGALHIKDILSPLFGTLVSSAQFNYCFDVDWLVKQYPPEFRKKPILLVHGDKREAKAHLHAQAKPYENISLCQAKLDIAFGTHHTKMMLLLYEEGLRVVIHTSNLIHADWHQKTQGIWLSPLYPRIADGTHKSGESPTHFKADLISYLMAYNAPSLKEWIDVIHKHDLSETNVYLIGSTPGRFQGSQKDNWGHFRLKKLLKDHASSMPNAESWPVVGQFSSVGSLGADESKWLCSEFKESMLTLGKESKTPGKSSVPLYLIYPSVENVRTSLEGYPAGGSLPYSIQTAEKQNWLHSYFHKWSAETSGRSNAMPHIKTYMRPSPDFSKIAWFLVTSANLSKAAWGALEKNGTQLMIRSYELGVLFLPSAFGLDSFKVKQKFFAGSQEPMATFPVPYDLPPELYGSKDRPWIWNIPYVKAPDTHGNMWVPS
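Signal: AlphaScreen proximity between streptavidin donor and anti-FITC acceptor beads on intact substrate. Reaction: Tdp1 1 nM, substrate 15 nM final, 5 min RT after 15 min compound preincubation.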
DT40 TDP1 no CPT = qHTS for Inhibitors of human tyrosyl-DNA phosphodiesterase 1 (TDP1): qHTS in cells in absence of CPT | 420,000 tested, 15% active | DT40 Tdp1-/- hTDP1 cells, no CPT, ATP luminescence, 48 h | Potency, µM (highest dose often 46.2 µM), without a hit: top-dose activity change, negative = growth inhibition, usual class: inhibitors; also: potency is read from the fitted curve at half-maximal effect; % is scaled to controls: 0 for no effect and ±100 for the full control effect; nearly all actives have a fitted effect of over 55% in size
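Chicken DT40 Tdp1-/- cells stably complemented with human TDP1 were seeded at 400 cells/well with DMSO in place of 20 nM camptothecin. After compound pinning, cells grew at least 48 hr at 37 °C; viability read by CellTiter-Glo luminescence.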
TGFb inhibitor = TGF-b pathway inhibition | HepG2 CAGA-GFP TGF-b/SMAD3 reporter, GFP fluorescence, 18 h; TGF-beta stimulated, 500 pg/mL final | Potency, µM (highest dose often 46.1 µM), without a hit: top-dose activity, negative = inhibition, hits mostly inhibitors | 410,000 tested, 1.2% active; also: potency is read from the fitted curve at half-maximal effect; % is scaled to controls: 0 for no effect and ±100 for the full control effect; nearly all actives have a fitted effect of over 65% in size
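HEPG2 CAGA-GFP reporter cells (1000/well, DMEM with 1% FBS) received compounds, then recombinant TGF-beta at 500 pg/mL final for 18 hours at 37 degrees C. Per-cell GFP summed per well was normalised to unstimulated and stimulated DMSO controls before curve fitting.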
IL1B secr inh = inhibitors of inflammasome signaling (IL-1 beta secretion); THP-1 LPS/ATP IL-1B secretion, AlphaLISA, 16 h; hits give low values; activity change, % at 57.5 µM; 360,000 tested, 4.7% active; in the data active = activity change below about -50%; inconclusive = mostly about -30% to -49%; also: % is scaled to controls: 0 for no effect and ±100 for the full control effect
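Secreted IL-1B measured by AlphaLISA bead assay after 16 h compound exposure of THP-1 cells; compounds (final up to 57.5 uM) added 1 h before LPS (250 ng/mL) and ATP (1.25 mM) stimulation; lower signal means less secretion.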
DT40 TDP1 CPT = DT40-hTDP1 cell growth loss with CPT | chicken DT40 Tdp1-/-;hTDP1 cells + 20 nM CPT, ATP luminescence, 48 h | Potency, µM (doses to about 46.2 µM), inactives show at the highest dose activity change, negative = growth inhibition, hits mostly inhibitors | 420,000 tested, 12% active; also: potency is read from the fitted curve at half-maximal effect; % is scaled to controls: 0 for no effect and ±100 for the full control effect; nearly all actives have a fitted effect of over 55% in size
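Chicken DT40 Tdp1-/- cells complemented with human TDP1, 400 cells/well, exposed to compounds plus 20 nM camptothecin for at least 48 h at 37 C; viability read as ATP content by CellTiter-Glo luminescence.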
The depositor's hits bear a star; ? = inconclusive; . = no result given; [ ] = another dose, or the depositor's remark. Unless noted, calls follow the shape of the dose curve; as a rule, active = well fitted curve in the direction sought with a large enough effect; inconclusive = small, poorly fitted or top-dose-only effect, or another doubt; inactive = no such curve, though single readings can be large; an effect the other way counts as inactive or inconclusive.

SMILES | HepG2 tox | TDP1 block | DT40 TDP1 no CPT | TGFb inhibitor | IL1B secr inh | DT40 TDP1 CPT
CC(=O)C1=C(O)C(=O)N(c2cc(C(C)(C)C)on2)C1c1ccc(C(C)C)cc1 (stereo not drawn) | -2% | 2% | 26µM* | ? | 8 | ?
CCOc1ccc(/C=N/NC(=O)C(O)c2ccccc2)c(O)c1 (stereo not drawn) | -8% | 2% | ? | 0% | 95 | 4.1µM*
O=c1c2ccc([N+](=O)[O-])cc2ncn1CCOc1cccc(Br)c1 | -28% | 5% | 10µM* | -12% | 13 | ?
O=C(C[C@H]1C/C=C\CC[C@@H](Cc2ccc(F)cc2)C(=O)OC[C@H]2CCCN2C1=O)N[C@H](CO)Cc1ccccc1 | -2% | 1% | 21µM* | -25% | -6 | ?
O=C(Nc1ccccc1)OCCN1CCN(Cc2ccccc2)CCC1=O | -20% | -5% | -11% | -1% | -5 | 2%
NC[C@@H]1O[C@H](O[C@H]2[C@H](O)[C@H](O[C@@H]3O[C@H](CO)[C@@H](O)[C@H](N)[C@@H]3O)[C@@H](N)C[C@H]2N)[C@@H](O)[C@H](O)[C@@H]1O | . | 9%[21 µM] | . | . | . | .
COc1ccc(C(=O)Nc2ccc(N(C)Cc3ccccc3)c(C(=O)O)c2)cc1 | -5% | -10% | -1% | 6% | . | -1%
CN1CCN(Cc2cc(=O)oc3cc4c(cc23)CCC4)CC1 | -2% | 5% | 0% | -6% | -1 | ?
O=C(N/N=C/c1ccccc1C(=O)O)c1ccc(COc2cccc3cccnc23)cc1 | 3% | 0% | -4% | 5% | 0 | -5%
OC(COc1ccc2cc(Br)ccc2c1)CN1CCN(c2ccccn2)CC1 (stereo not drawn) | -28% | 7% | ? | -19% | -12 | ?
COc1ccc(NC(=O)Cn2nnc(C(=O)NCc3cccs3)c2N)cc1OC | 7% | -1% | 25% | 20% | 27 | -11%
C=CCOC(=O)C1=C(C)NC(C)=C(C(=O)OCC=C)C1c1ccc(C)o1 | 6% | . | ? | -14% | -77* | ?
CCCCCOc1ccc(C(O)C(CN2CCOCC2)c2ccccc2)cc1 (stereo not drawn) | -24% | . | ? | -1% | -62* | ?
COc1ccc(C(=O)N2CC(c3ccc(Cl)cc3)CC2=O)cc1 (stereo not drawn) | -5% | . | -20% | 8% | -29 | -1%
Cc1ccc(OCCCCn2c(-c3ccc(Cl)cc3)nc3ccccc3c2=O)cc1 | -8% | . | -10% | 1% | . | -19%
CC1(C)CC(=O)C=C(c2ccc(-c3cccc4c3sc3ccccc34)cc2)C1=O | -30% | . | 18µM* | 4% | -6 | ?
CCOc1cccc(C2CC(=O)Nc3cc4c(cc32)OCCO4)c1 (stereo not drawn) | -14% | 4% | 5.8µM* | -62% | . | 5.2µM*
O=C(Nc1ccccc1F)c1cnc(N2CCCCC2)c2ccccc12 | -13% | -14% | 23µM* | -4% | . | 16µM*
O=C(CCS(=O)(=O)c1ccccc1)Nc1nc2cc3c(cc2s1)OCCO3 | -87% | 5%[56.1 µM] | ? | 13µM* | ? | ?
Cn1c(=O)oc2cc(S(=O)(=O)N3CCCC(C(=O)N4CCn5c4nc4ccccc45)C3)ccc21 (stereo not drawn) | . | 3% | . | . | . | .
Cc1cc2cc(CCNC(=O)c3ccc(S(=O)(=O)N4CCCC4)cc3)c(=O)[nH]c2cc1C | -3% | 3% | 21µM* | ? | -27 | 18µM*
O=C(Nc1nc2ccccc2[nH]1)c1ccc(Cl)c(S(=O)(=O)N2CCCC2)c1 | -23% | 12% | 16µM* | ? | -59* | 18µM*
Cc1c(C(=O)N(Cc2ccc(N(C)C)cc2)CC2CCCO2)oc2ccc(Br)cc12 (stereo not drawn) | -41% | 12% | ? | ? | . | ?
COc1ccc(Cl)cc1NC(=O)CN1C(=O)CSc2ccc(S(=O)(=O)N3CCCC3)cc21 | -8% | 5% | 23µM* | -11% | . | 16µM*
CC(C)n1c(SCC(N)=O)nc2c1c(=O)n(C)c(=O)n2C | -1% | 4% | -8% | 11% | -6 | 0%
SMILES | HepG2 tox | TDP1 block | DT40 TDP1 no CPT | TGFb inhibitor | IL1B secr inh | DT40 TDP1 CPT
Cc1ccc(Nc2nc(NCCCN3CCOCC3)nc(N)c2[N+](=O)[O-])cc1C | -8% | 4% | 18µM* | 0% | -3 | ?
COc1cccc(NC(=O)C(=O)NCC(c2ccc3c(c2)OCO3)N2CCOCC2)c1 (stereo not drawn) | -47% | -1% | 16µM* | -12% | . | ?
O=C(Cn1nc(C(=O)O)c2ccccc2c1=O)Nc1ccccc1C(F)(F)F | 1% | 9% | -17% | 8% | -5 | -3%
O=C(N/N=C/c1c(O)ccc2ccccc12)c1ccc[n+](CCO)c1 | -12% | 8% | ? | 1% | 103 | 29µM*
CCN(CC)S(=O)(=O)c1ccc(N2CCCCS2(=O)=O)cc1 | -1% | 4% | -23% | -11% | . | -15%
COc1ccc(C2C3=C(COC3=O)Oc3cc4c(cc32)OCO4)cc1OC (stereo not drawn) | -17% | 5% | 1.5µM* | 0% | 9 | 1.8µM*
C=CCn1c(SCC(=O)N2CCOCC2)nc(O)c(Cc2ccccc2)c1=O | 6% | 0% | 13µM* | 16% | -1 | ?
COc1ccc(-c2noc(CCC(=O)NC3CCCCC3)n2)cc1 | 1% | 2% | ? | 15% | 0 | ?
CN(Cc1ccccc1)C(=O)c1ccc(NC(=O)Cc2ccc(NC(=O)C3CCN(C(=O)C4CCCCC4)CC3)cc2)cc1 | -14% | . | 16µM* | 5% | 29 | 23µM*
CCCc1nnc(SCC(=O)NC2CCCC2)n1CCOC | 18% | 0% | 1% | 0% | 17 | 1%
CCn1c(SCc2cccc(C(F)(F)F)c2)nnc1-c1ccco1 | 3% | 2% | -11% | -11% | -1 | -13%
CC(C)c1nc(SCC(=O)N2CCCCCC2)c2c(=O)n(C)c(=O)n(C)c2n1 | -1% | 6% | ? | 2% | -1 | ?
COCCn1c(C)cc(C(=O)CSc2nnc(C)s2)c1C | -4% | 1% | -22% | 12% | 5 | -23%

Assay outcomes as filed in PubChem BioAssay.
